Test results taken from PubChem BioAssay AID1508600 (Functional Genomics Laboratory (NCATS/FGL), 2020).
In all, about 53,000 sequences went through this assay and about 3,700 (7%) were called active. This is one part of a sample in which actives are shown more often than they occur. A number with no mark means an inactive call.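 Rule for the calls: active = gene knockdowns whose robust z-score for IL-1 alpha signal is at least 2 or at most -2, so actives lie on both sides; inactive = the rest.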

Assay: Components of the Cytosolic LPS Sensing Pathway: Gene Identification via Genome-wide siRNA Screen;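 note: robust z of the log signal after scaling to non-targeting control siRNA wells of the plate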
Conditions: RAW264.7 macrophages, IL-1a HTRF, actives lie on both sides, screened at 100 nM (by protocol), cells primed 5 h with Pam3CSK4 first
Method in brief: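 RAW264.7 mouse macrophages reverse-transfected with single siRNAs (100 nM final) for 48h, primed with Pam3CSK4 for 5 hours, then transfected with LipidA for 24 hour. Supernatant IL-1a read by HTRF; values normalized to negative-control median, log-transformed robust z-scores.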
For GAAUAGAAGGGAAGAAAGUTT against Crb3, the z-score was -2.08 (active). Work on GGACACAGAUUAAUCAAGATT against Iftap yielded a z-score of 0.144. Work on GGAUGGGUUUGAUCUUAAUTT against Il13ra2 yielded a z-score of 0.519. Sequence GGAGAGAACUGAUGAAUCCTT against Sdhaf2 has a z-score of -0.26. With GCCGCUUAGAGGCUCAUCUTT against Nfe2l2 the z-score was -1.86. Work on CCCAUAACAUUGGUGAUUATT against Vmn1r235 yielded a z-score of -0.205. With GCCCUUUGACAAUUUGUUUTT against Stra6l the z-score was -0.661. Sequence GGAUUUCUGUGGAGAUGGGTT against Cchcr1 has a z-score of 0.444. Work on GGUAAAAUACUACCUGAGATT against Abca15 yielded a z-score of -0.0103. CCUGCUCUAUGGCAGAACGTT against Nkx2-4 gave a z-score of 0.992. Sequence GGCUGAAAAGAAAAACAGATT against Rgs5 has a z-score of -0.378. Work on GCUUCCUUCUGCUAGAUGGTT against Oxct2a yielded a z-score of -0.409. GCACGAGAGUCUGAAGGAUTT against Mns1 gave a z-score of -0.2. In the case of GGAAAAUCAUGGGAGCCUUTT against Lpo, the z-score is reported as -0.435. For GCAUAGAGGACUACAACGATT against Optc, the z-score was 0.329. In the case of CGCCAAACAGGCUAGAUCUTT against Ephb2, the z-score is reported as -0.101. Work on GGCAUGAGCGAGUUAAACCTT against Usp53 yielded a z-score of 1.65. Work on CCAAUGUUGGCAUUAUGUUTT against Fah yielded a z-score of -0.354. For GAAGCAGGCCUGGGAUCUUTT against Vmn1r41, the z-score was 2.01 (active). With GGCCUAUAUUGAUGAUUUUTT against 4930503L19Rik the z-score was 2.31 (active). GCCUUUCUGAGGGAUUUUGTT against Eif1ad gave a z-score of -1.81. GGAAGCUCUUAAAAGGUUGTT against Hdhd2 gave a z-score of 0.226. Sequence GGUGUGUGAAAUCACUCACTT against Oxnad1 has a z-score of 0.303. In the case of GCUAUCAUGAAGCUAAAUGTT against Igf2bp1, the z-score is reported as 0.267. With UGGUACCACCAUUUUUACCTT against Olfr452 the z-score was -1.2. In the case of CCACUUCCAUAGAGAUUUUTT against Tmx3, the z-score is reported as 2.93 (active). For GGCACAACAUCAUCUGUCUTT against Psmd9, the z-score was -2.05 (active). GGAGCUGUCUCUACGAAACTT against Myoz3 showed a z-score of 1.27. “CGCUCACUGGUUUUUAAUUTT against Itpripl2” showed a z-score of 0.694. With GGACACAGCAAGAAGAUACTT against Wfdc12 the z-score was -1.79. In the case of GGAUGGCAUGUCCUUCCAATT against Elf3, the z-score is reported as 2.85 (active). For CCUGCUAAGUGAAUUUGUGTT against Cmpk1, the z-score was 2.18 (active). In the case of GGCUGUUCCAGAGAUUGUGTT against Mela, the z-score is reported as -0.29. In the case of GGAGAUCUUCAAUAUGUUATT against Supt6, the z-score is reported as -2.25 (active). With GGAGCAAUUCUACCGCUACTT against Fbxw5 the z-score was -2.14 (active). With GCUGUGGACGGACUCUAUATT against Dhodh the z-score was 0.00503. For GGUGGUCCAGAAUUUUGCATT against Cotl1, the z-score was 0.386. For GCUUACAGCACAACAACAUTT against Ubap1, the z-score was -0.00967. Work on GCACAACAUCACGGUGAACTT against Adcy5 yielded a z-score of -0.672. With GGUCAAUUAUGAAGAGUUUTT against Calm3 the z-score was 3.04 (active). For GGUUAAUCUGAGAAUUCUATT against Kcnk1, the z-score was 0.717. CCUUGCCUUUACUACCAGUTT against Olfr15 showed a z-score of -0.187. For GGUUUUAAAGCACUUUGUATT against Jazf1, the z-score was 0.288. For “GGAAGACCCUAAUCUAGUCTT against Cox5b”, the z-score was 2.1 (active). CCUAAAGUCACAUCUAAGATT against Pum3 gave a z-score of 1.06. For GGUGUUGUAAAAUUCCUCATT against Ncoa7, the z-score was -2.08 (active). GGCCAAAGUCGAAUCAUAUTT against Prmt2 gave a z-score of -0.252. With GCAUUCCAUGGUACAGGGUTT against Adamts4 the z-score was -0.646. Sequence GGCAUGUCCAAGGAAUACUTT against Snrpg has a z-score of -1.4. Sequence GGGUGAGAUAGGAAAGUGGTT against Rab43 has a z-score of -0.111. CCAAGUUGGCAUACUAUUCTT against Pank4 showed a z-score of -0.126. In the case of CCAUGUCAAACACCUUAGUTT against Crebzf, the z-score is reported as 1.26. Work on GCUCUGUUUUUAACCAUCCTT against Ccnt2 yielded a z-score of 0.227. For CCUUUUUCGAAAAAUCAGGTT against Lyst, the z-score was -0.39. Work on GGAUGGUGAAAAUCUUGAGTT against Mindy1 yielded a z-score of 1.39. Sequence GGAGAAGUAAUGACAAAUUTT against Foxp4 has a z-score of -1.47. In the case of GGGAAUCUUGGCAUGAUGGTT against Olfr1030, the z-score is reported as -0.325. In the case of GGUUGAAGGCCAAUUCAAATT against Lrrc10, the z-score is reported as 2.94 (active). GCAGUUCAAGUCUUGAAUATT against Olfr934 showed a z-score of -1.09. In the case of GGGAGAGUCUUGGCAACUUTT against Btbd17, the z-score is reported as -2.12 (active). In the case of GGAUUUCGAGAUAACUAUGTT against Tbr1, the z-score is reported as -0.0186. With GGAAACAGAGCAAGGAAAATT against Gas7 the z-score was 0.613. For GGAUCGAGACAAGGCCAAATT against Fes, the z-score was 3.22 (active). GGGAAUAGCAAAUAAAGCATT against Lztr1 gave a z-score of -0.674. With GCGAACAACCACGUUUUUCTT against Ddx18 the z-score was 0.388. In the case of GGCAAGAAAAAUCAGAUUGTT against Cyld, the z-score is reported as 3 (active). CCUCAUUCAGAGUAUAUAGTT against Vwa3a showed a z-score of -0.469. Work on UGCGAGCUCACUGAUGUACTT against Adam34l yielded a z-score of -1.69. In the case of CCUCCACUAUACGGUAAGUTT against Pla2g2c, the z-score is reported as -3.37 (active). GGAAAAUAAGCUAAGGAAGTT against Peg12 gave a z-score of -0.018. In the case of GGGUUUCAAUGGCACAAUUTT against Kif3b, the z-score is reported as 2.12 (active). Sequence GGCAUCUCUCCAAUAACCUTT against Fbxw2 has a z-score of -1.2. GAUUUUCCUCUACUGUCCUTT against U90926 gave a z-score of -0.532. GGUAAUGAGGACAUGGAUCTT against Lyrm4 showed a z-score of 0.467. For GCGUGAACCGUUUGAUGAGTT against 9030612E09Rik, the z-score was 1.04. “GGCCAUUUGGAAACUAUUATT against Anapc11” showed a z-score of -0.109. With GGCUAUGCUGCCUACUACUTT against Bmp7 the z-score was -2.63 (active). For GGAGAUAAAUGUGUAGACCTT against Matn3, the z-score was 0.915. Sequence CGUCUCAACAGAGUUGGAGTT against Prmt2 has a z-score of 1.94. GCUUCCCUGCCGUGAUGAUTT against Git1 gave a z-score of -1.15. GGAGUACGAAUUCCUCACUTT against Arhgdib gave a z-score of -0.0475. Sequence CCCUAUAAGCAACUUAUGCTT against Tor1aip1 has a z-score of -0.115. For GUCCUGGAAGAAAUGAGAATT against Ifna4, the z-score was 0.781. In the case of GCUCCUAGUGUUUUUGUGGTT against Rplp0, the z-score is reported as -2.91 (active). GGAAACCUGCAUCCUAUGATT against Olfr195 gave a z-score of -0.196. Work on GCACGAGGAUUCAGAUAUCTT against Gusb yielded a z-score of -0.449. GGAAGUUUGCUCAAUCUCATT against Jarid2 showed a z-score of 1.12. Work on GGAGAGUGCUGUGAAGCCATT against Vegfb yielded a z-score of -0.943. In the case of GGAACACUGUGAGAACAAGTT against Peak1, the z-score is reported as 0.124. Work on GGUGGAGUUAGAAAACUACTT against BC048679 yielded a z-score of -0.341. Work on GGACCUAAUCCAUAAGGUCTT against Pcyox1l yielded a z-score of -0.379. Work on GCAUCUCCUGCCAAAGCAGTT against Ms4a2 yielded a z-score of -0.381. Sequence GGGUAAACACCCAUUUAGCTT against Lbx2 has a z-score of -0.156. GGAUGAGAGUCCACAGCAATT against Lpar3 gave a z-score of -1.26. GGGUGGAGAAAUUUUAAUGTT against Dse showed a z-score of -0.22. Sequence GGAUGAGAAACCAUUUAAATT against Oas1f has a z-score of -1.08. GGCCUUCAGUCAAGCAUCATT against Myom1 showed a z-score of 0.906. GGAAGAGUGUCUAAAUGUATT against Cbwd1 showed a z-score of 0.849. GGACUCUGGACCUUAUGCUTT against Tmem202 gave a z-score of -0.921. With GGAGGGUGAUCUCAUUGAATT against Prkd1 the z-score was 0.479. Sequence GGAGAUCCCGUCACUAUCUTT against Lrrc61 has a z-score of -0.439. With GCAGGUCUAAAACUCUCAUTT against Sfmbt1 the z-score was 2.38 (active). Sequence CCGAAUUCCAACCUAGAGCTT against Yipf5 has a z-score of -1.38. For GCUUCCUUAUUGACAAUGGTT against Rbm19, the z-score was 0.596. GGGAGAGACAGAAAGCUUUTT against Olfr213 gave a z-score of 1.61. With GGCAUAGUUGCUGUUCUCUTT against Slc9a9 the z-score was -0.871. With GCCCACGUUUUAAGUCUACTT against Ap1s3 the z-score was 3.69 (active).
